The values that follow come from PubChem BioAssay AID1020 (Sanford-Burnham Center for Chemical Genomics, 2008).

Among all 200,000 compounds or so, about 240 (0.12%) were called active. The sample holds actives, similar compounds and a random draw of the others, so the mix is not that of the screen. Cut-off read from the data, not from the text of the source: active = inhibition above about 50%; inactive = the rest.

This experiment relates to glucose-6-phosphate dehydrogenase [Leuconostoc mesenteroides]. Kind of experiment: L. mesenteroides G6PDH inhibitors, counter-screen for G6PDH-coupled screening assays, biochemical, Leuconostoc mesenteroides enzyme (AID 1020). To be noted: Purified L. mesenteroides G6PDH, diaphorase/resazurin coupled fluorescence, 45 min; at 5 µM; hits give high values.
For the compound `O=c1c2c(ncn1Cc1ccccc1)nc1n2CCC1`, the inhibition was 10.7% (inactive). Then `O=C(COc1ccc(NC(=O)c2ccccc2[N+](=O)[O-])cc1)c1ccc(F)cc1`, with 8.6% (inactive). For `CC(C)N1C(=O)N(c2ccccc2)C(C)(O)CC1(C)C` (stereo unspecified), the inhibition was 5.1% (inactive). Turning to `Cc1ccc(Nc2nnc(SCC(=O)c3cc4ccccc4o3)s2)cc1C`, the inhibition was -1.5% (inactive). Then `CCOc1ccccc1NC(=O)C1CCCN(C(=O)Nc2ccccc2)C1` (stereo unspecified), with 4.5% (inactive); and `O=C(Nc1ccc(Cl)cc1)C1c2cccc[n+]2CC(=O)N1Cc1ccc2c(c1)OCO2` (stereo unspecified), with 10.2% (inactive); and `CSc1ncccc1C(=O)N1CCCC(CCC(=O)NCc2ccccc2F)C1` (stereo unspecified), with 8.1% (inactive). With `COC1=CCC2([N+](=O)[O-])CN(CC(=O)O)CC1([N+](=O)[O-])C2` (stereo unspecified), the inhibition was -3.5% (inactive). With `Cc1ccc(COc2ccc(C(=O)NN)cc2)cc1` the figure was 10.9% (inactive). As to `CC1(C)C2CC=C(/C=N/NC(=O)c3ccc(Cl)cc3)C1C2` (stereo unspecified), the inhibition was 6.3% (inactive). For the compound `O=c1c([N+](=O)[O-])cccn1Cc1ccc(F)cc1Cl`, the inhibition is 8% (inactive). Turning to `CCCCS(=O)c1snnc1C` (stereo unspecified), the inhibition is 7.1% (inactive). With `CCOC(=O)/C(N=Nc1cc(C(=O)O)cc(C(=O)O)c1)=C(\O)CCl` the figure was -9.1% (inactive); with `Cc1ccccc1NC(=S)NNC(=O)c1cccc(Br)c1`, 1.2% (inactive).

As to `Oc1c(C(c2ccccn2)N2CCOCC2)ccc2cccnc12` (stereo unspecified), the inhibition is 50.6% (active). With `O=C(CSc1ccc(-c2ccco2)nn1)NCc1ccc2c(c1)OCO2` the figure was 6.1% (inactive); with `CN1CCN(CC#CCC2(O)c3ccccc3-c3ccccc32)CC1`, 4.1% (inactive). `COC(=O)c1ccc(NC(=O)c2cc(Cl)ccc2OC)cc1`: the inhibition is 0.4% (inactive).

For `COc1ccc(Cl)cc1NC(=O)CNc1ccccc1F`, the inhibition is -1.9% (inactive). Then `O=C1c2cccc3c([N+](=O)[O-])ccc(c23)C(=O)N1CC1CCCO1` (stereo unspecified), with 0.7% (inactive). On to `CCOC(=O)C1=C(C)OC(N)=C(C#N)C1c1cncc(-c2ccc(F)cc2)c1` (stereo unspecified), for which the inhibition was 14.8% (inactive). Turning to `OC(COCc1ccco1)CN1CCN(c2ccccc2)CC1` (stereo unspecified), the inhibition is 12.4% (inactive). Then `Cc1nc(N)c(Br)c(C)c1Br`, with 4% (inactive); and `CC(Cc1cccs1)NC(=O)c1cccc(Cl)c1` (stereo unspecified), with 7% (inactive). Then `COc1cc(C=O)c(Br)cc1OCC(=O)NCc1ccccc1`, with 6.7% (inactive); and `COc1ccc(CC2(CO)CCN(Cc3cnn(C)c3)CC2)cc1`, with 0.2% (inactive); and `CC(/C=C/c1ccccc1)=N\NC(=O)C1CC1(C)c1ccccc1` (stereo unspecified), with 5.3% (inactive). With `CC1(C)CC(=O)C2=C(C1)Nc1cc(C(=O)c3ccccc3)ccc1NC2c1ccccn1` (stereo unspecified) the figure was 8.9% (inactive); with `CC(O)c1cccc(NC(=O)Cc2cccc3ccccc23)c1` (stereo unspecified), 0.6% (inactive). Take `Cc1ccc(C(=O)NC(=S)NCc2cccnc2)cc1`: the inhibition was -1.6% (inactive). With `CC(C)(C)NC(=O)CN(C(=O)c1csnn1)c1ccccc1-c1ccccc1` the figure was 9.8% (inactive). With `Cc1nc2scc(-c3cccs3)c2c(=O)n1N` the figure was 0% (inactive); with `C=CCn1c(CCNC(=O)c2ccccc2F)nnc1SCC(=O)Nc1ccc(OC)cc1`, 0.9% (inactive).

Regarding `O=C(NCCN1CCOCC1)c1cc(Sc2cccc(Cl)c2)nc2ccccc12`, the inhibition was -13.7% (inactive). For `C=CCN(CC=C)S(=O)(=O)c1ccc(C(=O)Nc2nc3c(s2)CCc2ccccc2-3)cc1`, the inhibition was 8.4% (inactive).

As to `CCC1CCCCN1C(=S)Nc1ccc(SC(F)F)cc1` (stereo unspecified), the inhibition is -14.7% (inactive).

For `Cc1cc(C)c(NC(=O)C[N+](C)(C)CC(O)COc2cccc3ccccc23)c(C)c1` (stereo unspecified), the inhibition is -0.6% (inactive). As to `Cc1ccccc1C(=O)OC1OC(=O)C(Cl)=C1Nc1ccccc1` (stereo unspecified), the inhibition was 2.3% (inactive). For `CC(=O)N1c2ccccc2N(Cc2ccc([N+](=O)[O-])cc2)C(=O)C1(C)C`, the inhibition is 4.5% (inactive).

Turning to `O=C1NC(c2ccccc2)CCC1(Cl)Cl` (stereo unspecified), the inhibition was -1% (inactive). On to `O=C(/C=C/c1ccccc1[N+](=O)[O-])OC1CCCCC1=O` (stereo unspecified), for which the inhibition was 3% (inactive).

As to `O=C(COC(=O)c1cnccn1)Nc1cccc2ccccc12`, the inhibition is 4.3% (inactive). With `CCOc1ccccc1N1CCN(C(=O)COc2ccc3c(C)cc(=O)oc3c2)CC1`, the inhibition was 1.2% (inactive). `O=C(COC(=O)CSc1nnc(-c2ccc(Cl)cc2)o1)Nc1cc(Cl)cc(Cl)c1`: the inhibition was -35.2% (inactive). Consider `S=c1[nH]ccn1-c1ccc(Cl)cc1`, for which the inhibition is 1.9% (inactive).

Turning to `Cc1nn(-c2ccccc2)c(C)c1/C=N/NC(=O)CSc1nc2ccccc2c(=O)n1-c1ccccc1`, the inhibition is -5.5% (inactive).

Consider `O=C(CC1NCCNC1=O)Nc1cc(Cl)cc(Cl)c1` (stereo unspecified), for which the inhibition is -3.6% (inactive). Take `Cc1nc2sc(C(c3ccco3)N3CCOCC3)c(O)n2n1` (stereo unspecified): the inhibition is -0.1% (inactive). With `O=C(NC1CCCC1)C(NS(=O)(=O)c1ccc(Br)s1)c1ccccc1` (stereo unspecified) the figure was 15.8% (inactive).

Turning to `O=[N+]([O-])c1ccc(NCCCO)c(C(F)(F)F)c1`, the inhibition was 1.5% (inactive). With `Cc1ccc(C)c(-n2ccnc2SCC(N)=O)c1` the figure was 13.8% (inactive); with `Cc1ccc(O)c(-c2cc(C(=O)Nc3c(C)n(C)n(-c4ccccc4)c3=O)[nH]n2)c1`, 4% (inactive). Take `Cc1csc(Nc2ccc(Cl)cc2)[n+]1-c1ccc(Cl)cc1`: the inhibition is -4% (inactive).

As to `COC(=O)Cc1ccc(NC(=S)NCc2ccccc2)cc1`, the inhibition is 12.1% (inactive). In the case of `O=C(NCCN1CCOCC1)c1c(F)c(F)c(F)c(F)c1F`, the inhibition was -12.4% (inactive). For the compound `COc1ccc(C(C(=O)NC2CCCCC2)N(C(=O)Cc2c[nH]c3ccccc23)c2ccccc2)cc1OC` (stereo unspecified), the inhibition is 14.4% (inactive). As to `O=C(N/N=C/c1ccco1)c1ccc(C(=O)N/N=C/c2ccco2)o1`, the inhibition was 2.5% (inactive). In the case of `Cn1c(N)c(C(=O)COC(=O)c2ccccc2NCc2ccco2)c(=O)n(C)c1=O`, the inhibition was 0.8% (inactive). In the case of `CCOC(=O)N1CCN(C(c2cccnc2)c2ccc3cccnc3c2O)CC1` (stereo unspecified), the inhibition was 23.8% (inactive). Then `Cc1onc(-c2ccccc2)c1C(=O)N1CCOCC1`, with 17.6% (inactive). `CCO[C@H]1OC(C(=O)Nc2ccccc2)=C[C@@H](C2CC2)[C@@H]1CCCO`: the inhibition is 10.9% (inactive). Then `CCc1n[nH]c(=S)n1/N=C/c1c[nH]c2ccc(Br)cc12`, with -2.8% (inactive); and `S=c1[nH]nc(-c2ccco2)n1/N=C/c1ccc(Br)s1`, with 8.8% (inactive). With `CC[N+]1(CC)CC2=Cc3ccccc3CC2C1` (stereo unspecified) the figure was 0.9% (inactive); with `Clc1ccc2nc(CSc3ccccc3)cn2c1`, 5% (inactive); with `CCC1(CC)NC(=O)N(Cc2nc3ccccc3s2)C1=O`, 10.3% (inactive). `O=C(COC(=O)C1CC2C=CC1C2)Nc1ccccc1` (stereo unspecified): the inhibition is 5.8% (inactive). Then `O=C(NC1CCCC1)C(c1ccc(N2CCOCC2)cc1)N(C(=O)c1ccco1)c1ccccc1F` (stereo unspecified), with 14.1% (inactive); and `Cc1ccc(C(=O)c2ccc(N3CCN(C)CC3)c([N+](=O)[O-])c2)cc1`, with 9.1% (inactive). With `O=C(/C=C/c1ccc(Cl)cc1)Nc1ccc(Br)cn1` the figure was 7.2% (inactive); with `Cc1nc2ccccc2nc(C)c1=NOCc1ccc(Cl)cc1Cl`, -13.7% (inactive). As to `C/C(=N\NC(=O)CNC(=O)C(c1ccccc1)c1ccccc1)c1ccc(C)cc1`, the inhibition was 11.2% (inactive). Regarding `Cc1ccc(-c2nc(C)sc2CC(=O)OCC(=O)Nc2c(F)cccc2F)cc1`, the inhibition is -6.1% (inactive).

With `CCCCn1c(O)c(N=NC(=O)Cn2c(C(F)(F)F)nc3ccccc32)c2ccccc21`, the inhibition is 7.1% (inactive). Consider `CC(=O)Oc1c(C(=O)c2nnc(C)o2)c(=O)n(Cc2ccccc2)c2ccccc12`, for which the inhibition was 2.5% (inactive).

For `COc1ccc(N2CCN(C(=O)c3ccc4c(Cl)c5c(nc4c3)CCCC5)CC2)cc1`, the inhibition is 17.9% (inactive).

Regarding `Cc1ccnc2nc(C(=O)Nc3nnc(-c4ccccc4)o3)nn12`, the inhibition is 4.6% (inactive). Take `Cc1oc2c(c1C(=O)N1CCOCC1)C(=O)c1ccccc1C2=O`: the inhibition was 57.7% (active). With `O=C1CSC(=S)N1/N=C/c1ccc(O)c([N+](=O)[O-])c1` the figure was 5.2% (inactive); with `COCCCNC(=O)Cn1c(=O)n(Cc2ccccc2Cl)c(=O)c2cc(OC)c(OC)cc21`, 4.4% (inactive); with `O=C(Nc1ccc(-c2ccc3nncn3n2)cc1)C1CCCCC1`, 3.6% (inactive). Consider `CN(CC(=O)Nc1ccccc1[N+](=O)[O-])Cc1ccc(Br)cc1`, for which the inhibition was -0.3% (inactive). As to `CC(C)CNC(=S)NC(=O)c1ccc(Cl)cc1`, the inhibition is 4.7% (inactive).

Turning to `OC(c1nnc(-c2ccccc2)o1)c1cccs1` (stereo unspecified), the inhibition was 10.6% (inactive).

Consider `C/C(=N\OC(=O)c1ccccc1)c1c(C)nc2cc(C)ccn12`, for which the inhibition is 1.1% (inactive). For the compound `CCC(C)(C)NC(=O)C1c2ccccc2Oc2ccccc21`, the inhibition was 3.6% (inactive). With `O=C(Nn1cnnc1)c1ccc([N+](=O)[O-])cc1` the figure was 6% (inactive); with `O=C(c1cn2ccccc2n1)N1CCc2c([nH]c3ccccc23)C1c1ccccn1` (stereo unspecified), 16.7% (inactive); with `Cn1c(=O)c2c(ncn2CC(=O)N/N=C/c2cn[nH]c2-c2ccc(F)cc2)n(C)c1=O`, -4.7% (inactive). In the case of `CCOC(=O)c1c(C)[nH]c2c1-c1ccccc1C(=O)C2=O`, the inhibition is 55.3% (active). Then `C=CCn1c(CCNC(=O)c2cccs2)n[nH]c1=S`, with 10.1% (inactive); and `Cc1nn2cc(-c3ccc(Cl)cc3)cnc2c1Br`, with -0.7% (inactive); and `CCOC(=O)CNC(=O)/C=C/c1c(Cl)cccc1Cl`, with 1.5% (inactive). On to `ClC1(Cl)CC1CSc1ncn[nH]1` (stereo unspecified), for which the inhibition is 10.4% (inactive). Turning to `CCOC(=O)c1c(C)[nH]c(=S)c(C#N)c1-c1ccccc1`, the inhibition is -20.7% (inactive).

In the case of `Cc1ccc(SCCC(=O)Nc2cc(C)on2)cc1`, the inhibition was 6.5% (inactive). With `CCOc1ccc(C(c2c(C)[nH][nH]c2=O)c2c(C)[nH][nH]c2=O)cc1OCC` the figure was 12.1% (inactive). Take `COC(=O)c1ccc(NC(=S)NN2CCOCC2)cc1`: the inhibition is -2.2% (inactive). With `O=C(c1ccccc1-c1ccccc1)N1CCOCC1` the figure was 1.2% (inactive); with `Cc1[nH]c2ccccc2c1-c1ccc(Cl)nn1`, 6.2% (inactive). For `COCC(C)n1c(C)cc(C(=O)CSc2cc(C)c3ccccc3n2)c1C` (stereo unspecified), the inhibition is -2.6% (inactive). Then `CCOC(=O)c1cnc2[nH]c3ccccc3n2c1=O`, with 5% (inactive); and `Cc1c(Br)c([N+](=O)[O-])nn1CC(=O)Nc1sc2c(c1C(=O)OC(C)C)CCC(C)C2` (stereo unspecified), with -7.9% (inactive); and `O=C(NCc1ccccc1Cl)C1CCN(S(=O)(=O)N2CCOCC2)CC1`, with 4.2% (inactive).

Take `O=C(N/N=C/c1ccc(OCc2ccccc2)cc1)c1ccc(O)cc1`: the inhibition was 4.1% (inactive). With `CCOC(=O)c1c(C)[nH]c(C2=NNC(=NC(C)COC)SC2)c1C` (stereo unspecified), the inhibition was -0.8% (inactive). With `CCN(CCCNC(=O)CSc1cc(=O)n(C)c2cc(Cl)ccc12)Cc1ccccc1` the figure was -6.2% (inactive); with `Cc1ccc(-c2cc(N)on2)cc1`, 4.2% (inactive). With `O=[N+]([O-])c1cccc(-c2nnc3c4ccccc4c4ccccc4n23)c1` the figure was 9.1% (inactive); with `COc1ccc(-c2cc(C(=O)NC(Cc3c[nH]c4ccccc34)C(=O)O)c(C)o2)cc1OC` (stereo unspecified), 6.7% (inactive); with `COc1cccc(CC(=O)N2CCCC(CCC(=O)N3CCN(c4ccccn4)CC3)C2)c1` (stereo unspecified), 2.5% (inactive).

The term inhibition denotes the change of the read-out against control, counted positive when it falls.
